Results reported in PubChem BioAssay AID488969 (Vanderbilt High Throughput Screening Facility, 2010).
Over roughly 110,000 compounds, “z-score” has its median near -0.1; the highest 2% begin near 2. The full list was thinned out, with the highest values kept by preference. The source made the active and inactive calls.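 Rule for the calls: active = z-score in the third read window above 3 or below -3; inactive = the rest.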

Target: Metabotropic glutamate receptor 8 (Rattus norvegicus) (UniProt P70579)
Sequence (P70579 whole entry, looked up): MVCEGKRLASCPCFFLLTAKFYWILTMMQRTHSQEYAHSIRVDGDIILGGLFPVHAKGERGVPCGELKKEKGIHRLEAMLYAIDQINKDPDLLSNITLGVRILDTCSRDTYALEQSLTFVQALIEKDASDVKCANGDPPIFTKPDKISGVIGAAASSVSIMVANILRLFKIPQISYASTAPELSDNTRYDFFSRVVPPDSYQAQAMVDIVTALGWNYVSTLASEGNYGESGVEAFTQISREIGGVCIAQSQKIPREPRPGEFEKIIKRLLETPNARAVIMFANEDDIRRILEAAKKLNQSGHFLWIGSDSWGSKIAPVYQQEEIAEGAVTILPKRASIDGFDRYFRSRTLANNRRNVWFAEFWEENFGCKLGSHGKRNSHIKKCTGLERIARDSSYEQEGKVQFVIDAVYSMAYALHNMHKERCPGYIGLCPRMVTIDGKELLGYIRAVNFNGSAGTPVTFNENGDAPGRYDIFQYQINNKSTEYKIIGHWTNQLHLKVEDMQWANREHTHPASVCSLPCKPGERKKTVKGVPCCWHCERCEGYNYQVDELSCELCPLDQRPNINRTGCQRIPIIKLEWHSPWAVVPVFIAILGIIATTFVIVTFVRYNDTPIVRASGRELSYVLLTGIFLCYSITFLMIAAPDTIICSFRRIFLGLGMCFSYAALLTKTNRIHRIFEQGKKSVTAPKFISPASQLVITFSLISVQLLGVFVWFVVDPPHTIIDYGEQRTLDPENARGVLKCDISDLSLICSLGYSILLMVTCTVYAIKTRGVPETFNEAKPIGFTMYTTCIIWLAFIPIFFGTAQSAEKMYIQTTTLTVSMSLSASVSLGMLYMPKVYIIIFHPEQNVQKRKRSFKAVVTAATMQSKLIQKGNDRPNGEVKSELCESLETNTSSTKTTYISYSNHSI
Assay: mGluR8 Gi/Go-coupled signaling modulation – cell-based, rat, thallium flux, HTS, primary screen (AID 488969)
Conditions: HEK293 rat mGluR8, GIRK (G protein-gated inwardly rectifying potassium channel) thallium flux, FluoZin2; at 10 µM; stronger effect = higher value; submaximal glutamate (EC20) added with thallium

SMILES	z-score
Nn1c(SCc2ccccc2)nnc1-c1ccccn1	0.00631
C/C(=N\NC(=O)c1csc(C)c1C)c1ccc(Cl)s1	3.54 (active)
Cc1nnc(NC(=O)CSc2nc(C(C)C)nc3sc(C)c(C)c23)s1	-0.837
Cc1ccc(C(=O)OCC(=O)Nc2sc3c(c2C#N)CCCC3)cc1NC(=O)c1ccco1	2.03
CSc1nc2ccccc2cc1/C=C(\C#N)c1cccc(Cl)c1	0.938
CC(=O)c1cnn(-c2cc(Oc3cccc(C)c3)ncn2)c1C	2.24
CC(C)OP(=O)(OC(C)C)C1(O)C(=O)Nc2ccccc21 (stereo not given)	-0.0437
CC1(C)Oc2nc3ccccc3n2/C1=C\C#N	-0.233
CC1(C)C(C#N)=C(N)OC2=C1C(=O)CCC2	0.297
N#Cc1nc(-c2ccccc2F)oc1N1CCCC1	-0.139
Cc1csc(NC(=O)Cc2c[nH]c3ccccc23)n1	-0.137
CCC1CCCCN1Cc1ccc(OC)c(C)c1C (stereo not given)	0.363
CC(C)OC(=O)c1ccc(N2C(=O)C3CC=CCC3C2=O)cc1 (stereo not given)	0.0622
CCOC(=O)N1CCN(C(=O)c2ccc(CNS(=O)(=O)c3ccc(C)cc3)cc2)CC1	-0.952
O=C(NC(=S)Nc1ccc(S(=O)(=O)NC2CCCCC2)cc1)c1cccs1	0.16
CC1=NN(c2ccccc2)C(=O)C1N=Nc1ccccc1 (stereo not given)	0.244
CC(=O)N1c2ccccc2C(C)(c2ccccc2)CC1(C)C (stereo not given)	-0.236
O=C(COc1ccc([N+](=O)[O-])cc1)NCCC1=CCCCC1	-0.0621
COc1ccccc1N1C(N)=NC(N)=NC1(C)C	-0.0746
CCN1CCCC1CNC(=O)C(=O)Nc1ccc(OC)cc1 (stereo not given)	0.521
O=C(NC(=S)N1CCN(c2ccc([N+](=O)[O-])cc2Cl)CC1)c1ccco1	1.05
CC(=O)NC1(C(F)(F)F)NC(=O)N(C2CCCCC2)C1=O (stereo not given)	-0.137

SMILES	z-score
c1nc(N2CCC3(CC2)OCCO3)c2c3c(sc2n1)CCCC3	-1.04
COC(=O)c1cnn(-c2cc(Oc3cccc(C)c3)ncn2)c1N	0.309
COc1cc(/C=C2\SC(c3ccc(C)cc3)=NC2=O)ccc1O	-0.769
c1ccc(COc2ccc(OCCCN3CCCCC3)cc2)cc1	2.89
COc1ccccc1OC1=NS(=O)(=O)c2ccccc21	-0.276
COc1ccc(-n2c(=S)[nH]c3ccccc32)cc1	1.9
Cc1ccc(C2CC2C(=O)NNC(=S)Nc2cccc(C)c2)cc1 (stereo not given)	3.29 (active)
COC(=O)Cc1c(C)nc2nc(-c3ccco3)[nH]n2c1=O	2.68
O=C(NNc1cccc(Cl)n1)c1cccnc1Cl	-0.00142
CC(/C=N/NC(=O)c1ccncc1)=C\c1ccc(C(C)C)cc1	-0.0873
COc1ccc(CN(C(=O)c2ccco2)c2ccc(Br)cc2)cc1OC	-0.544
CCCCOc1ccc(C(=O)N/C(=C\c2cccc([N+](=O)[O-])c2)C(=O)OC(C)C)cc1	0.536
CC(C)c1ccc(OCC(=O)NC(=S)Nc2ccc3c4c(cccc24)CC3)cc1	1.27
CCOc1cc(C2NN=C(c3ccccc3)S2)ccc1OCc1ccccc1Cl (stereo not given)	0.78
Fc1cccc2sc(Nc3nc4c(F)cccc4s3)nc12	2.09
OCCN1CCN(Cc2cc(Cl)c3cccnc3c2O)CC1	0.225
O=C1C2CCCN2C(c2cccc(Br)c2)N1c1ccc(F)cc1 (stereo not given)	-0.401
CCOC(=O)C1CCN(C(=O)NC23CC4CC(CC(C4)C2)C3)CC1	3.31 (active)
Cc1ccccc1NC1C=CS(=O)(=O)C1 (stereo not given)	-0.358
Cc1ccc(S(=O)(=O)N2CCN(c3cc4c(cc3[N+](=O)[O-])n(C)c(=O)n4C)CC2)cc1	-0.078
COc1cc(C(=S)N2CCCC2)cc(Cl)c1O	2.62
COC(=O)c1c(NC(=O)c2ccccc2N(C)S(=O)(=O)c2ccccc2)sc2c1CCCC2	-0.215

SMILES	z-score
CCn1c(=O)n(Cc2ccco2)c(=N)c2c3c(sc21)COC(C)(C)C3	-0.025
CCOC(=O)C(=O)N=Nc1c(O)[nH]c2ccccc12	-0.0577
CCCN(Cc1ccc(N(CC)CC)cc1)CC1CC1	2.1
O=C(NC(=S)N1CCN(c2ccc(Cl)cc2[N+](=O)[O-])CC1)c1cccs1	9.46 (active)
Cc1ccccc1C1C(C#N)=C2NC(=O)c3c(sc4c3CCCCC4)N2C2=C1C(=O)CC(C)(C)C2 (stereo not given)	1.56
O=[N+]([O-])c1ccccc1-c1cc(-c2ccccc2O)n[nH]1	-0.676
CCOc1ccccc1OCCCC(=O)Nc1sccc1C(N)=O	0.813
CCOc1ccc(-c2nnn(CC(=O)c3cc(OC)ccc3OC)n2)cc1	1.52
COc1ccccc1/C=N/NC(=O)CC(=O)NCc1cccnc1	-0.2
CC(C)CC(NC(=O)c1ccc(Cl)cc1Cl)C(=O)O (stereo not given)	-0.413
CC1(C)CC(=O)C(C=Nc2ccccc2Sc2ccccc2)=C(O)C1	-0.747
CSc1nccc(Oc2ccc(C#N)cc2)n1	-0.172
CC(=O)N1c2c(cc(Br)cc2S(=O)(=O)NCC2COc3ccccc3O2)CC1C (stereo not given)	0.248
Cc1cccc(C)c1OCC(=O)NCc1nnc(SCC(=O)NC2CCCCC2C)n1C (stereo not given)	-0.0497
N#Cc1ccc(OCC(=O)N/N=C2\CCc3ccccc32)cc1	-0.239
CC(C)(C)NS(=O)(=O)c1ccc(CCC(=O)Nc2cc(Cl)ccc2Oc2ccccc2)cc1	0.0264
Cc1cccc(OCCn2c(S(=O)(=O)O)nc3ccccc32)c1	0.0442
O=C(CN1CCN(c2ccccc2)CC1)Nc1cccc(C(F)(F)F)c1	0.756
O=C1C(=C(c2ccccc2)c2ccccc2)Nc2ccccc21	-1.32
CCCCn1c(SCC(=O)N2CCC(C)CC2)nc2ccsc2c1=O	-1.86
COc1ccc(/C=C/C(=O)NCc2c(C)nn(C)c2C)cc1COc1ccc(Br)cc1	-0.131
CC(C)CC(=O)NC(=S)NCCc1ccccc1	0.38

SMILES	z-score
O=C1C(=O)N(CNc2cccnc2)c2ccccc21	-0.21
COc1ccc(C(=O)N/N=C/c2ccc3cccc(OCc4ccccc4)c3n2)cc1	3.81 (active)
CCC(=O)Nc1nc2ccc3nc(C)sc3c2s1	3.6 (active)
CSc1cccc(NC(=O)CN(c2ccc(C)cc2C)S(C)(=O)=O)c1	3.01 (active)
CCNC(=O)COC(=O)C1C(C(=O)OCC)=C(C)NC(C)=C1C(=O)OCC	-0.145
COC(=O)C1=C(C)NC(=O)/C1=C\c1ccco1	8.73 (active)
CC1CCCN(S(=O)(=O)c2ccc(C(=O)Nc3nnc(-c4ccccc4Cl)o3)cc2)C1 (stereo not given)	3.98 (active)
O=S(=O)(NCc1ccccn1)c1ccccc1	-0.362
CCOc1ccc(Cl)cc1/C=N/O	-0.395
Cc1ccc(C)c(/C=N/NC(=S)NCCc2ccccc2)c1	1.17
Cn1c(SCc2nc(-c3ccc(Cl)cc3)no2)nnc1-c1ccco1	0.0893
COc1ccc(/C=C/C(=O)c2cc(Br)ccc(=O)c2O)cc1	3.14 (active)
CC(O)CN(C)CC/C=C1/c2ccccc2CSc2ccccc21 (stereo not given)	0.694
Cc1ccc(C(=O)OCC(=O)N2CC(=O)Nc3ccccc32)s1	0.331
CC(C)C(=O)Nc1nnc(-c2ccccc2)o1	0.162
COC(=O)c1ccc(C(=O)OC)c(NC(=O)CCc2ccc(C)o2)c1	-0.67
CC(C)(C)NC(=O)C(=O)NNC(=O)COc1ccc(Br)cc1	1.89
O=C(CS(=O)(=O)c1ccc2ccccc2c1)Nc1ccccc1Cl	-0.351
O=C(COc1ncnc2ccc(Br)cc12)NCc1ccc2c(c1)OCO2	-0.00987
CCn1c(NCc2ccco2)nc2c1c(=O)n(C)c(=O)n2C	0.397
COc1cc(-c2nc(-c3ccc(NC(=O)c4ccc5c(c4)OCO5)cc3)no2)cc(OC)c1OC	0.262
CC1CCCC(C)N1c1nnc(NC(=O)c2cc(-c3ccc(Br)cc3)on2)s1 (stereo not given)	2.04

SMILES	z-score
Cc1ccccc1Cn1c(CN2CCc3ccccc3C2)nc2c1c(=O)n(C)c(=O)n2C	-0.399
Nc1nc(SCC(=O)N2CCc3ccccc32)[nH]c(=O)c1-c1ccccc1	0.47
O=C(CSc1nnnn1-c1cccc(F)c1)Nc1nc2ccccc2s1	-0.0501
CCN(CC)C(=S)SCC(=O)Nc1nc(-c2ccccc2)c(-c2ccccc2)o1	-0.0668
Cc1ccc(S(=O)(=O)Nc2ccc3c(c2)CCC3)cc1	-0.101
COc1c2occc2c(OC)c2c(=O)cc(C(F)(F)F)oc12	2.92
Cc1sc(NC(=O)c2ccco2)c(CN2CCN(c3ccccc3)CC2)c1C	-0.213
COc1ccc(/C=N/Nc2snc(SC)c2C#N)cc1OC	0.407
CCOCCn1c(CN(Cc2ccccc2)Cc2ccccc2)nc2c1c(=O)n(C)c(=O)n2C	0.389
CCCNC(=S)Nc1ccc(Cl)cc1Cl	-0.0325
Nc1nc(CN2CCN(Cc3ccccc3)CC2)nc(Nc2ccccc2)n1	0.26
COc1ccc(/C=C2\SC(c3ccc(C)cc3)=NC2=O)cc1OC	-1.87
CN1C(=O)COc2ccc(C(=O)c3oc4ccccc4c3-c3cnc4c(c3)COc3ccccc3-4)cc21	-0.142
CCOc1ccc(-c2cn3ccccc3n2)cc1[N+](=O)[O-]	0.461
CC1CCCCC12NC(=O)N(CC(=O)Nc1sc3c(c1C(N)=O)CCC3)C2=O (stereo not given)	0.0207
CCOc1ccc(NC(=O)CCC(=O)N/N=C/c2ccc([N+](=O)[O-])s2)cc1	2.1
Cc1cc2nnc(SC(C)C)n2c2ccccc12	-1.9
Oc1cnc2ccccc2c1CN1CCOCC1	-0.0791
COc1ccc(CNC(=O)COC(=O)c2cc(-c3ccc(Cl)s3)nc3ccccc23)cc1	-0.432
CC(=O)/C(=N\Nc1ccc(Cl)cc1Cl)Sc1cccc2cccnc12	2.29
O=C(Cn1nnc(-c2ccccc2)n1)OCc1csc(-c2ccccc2)n1	-0.49
C/C(=N\NC(=O)c1ccc(Cl)c(Cl)c1)c1cccc(NC(=O)C(C)C)c1	0.0284
